# According to PubChem BioAssay (EPA / NIEHS):
# The source holds several records for some structures; these can differ, active in one and inactive in another. Calls of active or inactive are those of the source. The calls were made as follows: active = hit-call score of the fitted dose curve at least 0.9, where 1 is the maximum; inactive = score below 0.9.
# How the values were obtained:
# [1] = read-out: Interleukin-8 (IL8), CXCL8 (gene 3576); assay: BSK_MyoF_IL8: BioMAP Diversity Plus: MyoF Assay for Interleukin-8 (IL8) Biomarker Activity (AID 2284261); details: primary human lung fibroblasts
# Summary of the method: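 ELISA read-out of IL-8 from primary human lung fibroblasts, 24 h post-dose; positive-direction curve fitting relative to DMSO vehicle baseline.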
# [2] = read-out: Basic fibroblast growth factor (bFGF), FGF2 (gene 2247); assay: BSK_MyoF_bFGF: BioMAP Diversity Plus: MyoF Assay for Basic fibroblast growth factor (bFGF) Biomarker Activity (AID 2284246); details: primary human lung fibroblasts
# Summary of the method: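 ELISA-measured bFGF level serves as the read-out, taken 24 h after chemical dosing of human lung fibroblasts. Values represent signal gain over the DMSO negative control.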
# [3] = read-out: Collagen IV, COL4A1 (gene 1282); assay: BSK_MyoF_CollagenIV: BioMAP Diversity Plus: MyoF Assay for Collagen IV Biomarker Activity (AID 2284247); details: primary human lung fibroblasts
# Summary of the method: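 Steps: dose human lung fibroblasts; culture 24 h; quantify Collagen IV by ELISA; fit increase versus DMSO control. Parallel SRB total-protein staining (0.1% SRB after 10% TCA fixation, 560 nm) tracks overt cytotoxicity.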
# [4] = read-out: Plasminogen activator inhibitor-1 (PAI1), SERPINE1 (gene 5054); assay: BSK_MyoF_PAI1: BioMAP Diversity Plus: MyoF Assay for Plasminogen activator inhibitor-1 (PAI1) Biomarker Activity (AID 2284256); details: primary human lung fibroblasts;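 as to outcome: PAI-1 protein level measured by ELISA in fibroblast cultures; PAI-1 read 24 h after compound addition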
# Summary of the method: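 ELISA read-out of PAI-1 from primary human lung fibroblast cultures 24 h after dosing; gain-of-signal fit versus DMSO control.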
# [5] = read-out: Monokine induced gamma interferon (MIG), CXCL9 (gene 4283); assay: BSK_KF3CT_MIG: BioMAP Diversity Plus: KF3CT Assay for Monokine induced gamma interferon (MIG) Biomarker Activity (AID 2284248); details: primary human keratinocytes with fibroblasts
# Summary of the method: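 Human keratinocyte plus foreskin fibroblast primary co-culture dosed with test chemical for 24 h; MIG level measured by ELISA and fitted in the positive direction against DMSO as baseline.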
# [6] = read-out: Collagen I, COL1A1 (gene 1277); assay: BSK_hDFCGF_CollagenI: BioMAP Diversity Plus: hDFCGF Assay for Collagen I Biomarker Activity (AID 2284250); details: primary human foreskin fibroblasts
# Summary of the method: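 Human skin primary fibroblasts dosed with test chemical, harvested at 24 h, Collagen I quantified by ELISA; parallel SRB staining (0.1% SRB after 10% TCA fixation, 560 nm) tracked cytotoxicity.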
# [7] = read-out: Interferon-inducible T-cell alpha chemoattractant (ITAC), CXCL11 (gene 6373); assay: BSK_hDFCGF_ITAC: BioMAP Diversity Plus: hDFCGF Assay for Interferon-inducible T-cell alpha chemoattractant (ITAC) Biomarker Activity (AID 2284251); details: primary human foreskin fibroblasts
# Summary of the method: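 Fibroblasts (human foreskin, primary) are treated with chemical, cultured 24 h, then assayed for I-TAC by ELISA. Overt toxicity is checked in parallel cultures by sulforhodamine B staining of total protein at the same time point.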
# [8] = read-out: Plasminogen activator inhibitor-1 (PAI1), SERPINE1 (gene 5054); assay: BSK_KF3CT_PAI1: BioMAP Diversity Plus: KF3CT Assay for Plasminogen activator inhibitor-1 (PAI1) Biomarker Activity (AID 2284252); details: primary human keratinocytes with fibroblasts
# Summary of the method: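 ELISA read-out of PAI-1 taken 24 h after chemical treatment of a human skin primary co-culture of keratinocytes and foreskin fibroblasts. Increases over DMSO-treated wells defined activity.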
# [9] = read-out: Interleukin-8 (IL8), CXCL8 (gene 3576); assay: BSK_KF3CT_IL8: BioMAP Diversity Plus: KF3CT Assay for Interleukin-8 (IL8) Biomarker Activity (AID 2284254); details: primary human keratinocytes with fibroblasts
# Summary of the method: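 Human primary keratinocyte plus foreskin fibroblast co-culture dosed with test chemicals; IL-8 measured by ELISA 24 h after dosing. Activity fitted in the positive direction relative to DMSO negative control.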
smiles,measurement,setting,value
O=C(O)COc1cc(Cl)c(Cl)cc1Cl,outcome,[1],inactive
CCOC(=O)CCN(SN(C)C(=O)Oc1cccc2c1OC(C)(C)C2)C(C)C,outcome,[1],inactive
Cc1cccc(OP(=O)(Oc2cccc(C)c2)Oc2cccc(C)c2)c1,outcome,[2],inactive
same,AC50,[3],38.2 nM (active)
same,AC50,[4],16 nM (active)
same,outcome,[1],inactive
CCOP(=S)(OCC)OP(=S)(OCC)OCC,outcome,[2],inactive
same,outcome,[3],inactive
same,outcome,[4],inactive
same,outcome,[1],inactive
Nc1ccc(N)cc1,outcome,[2],inactive
same,outcome,[3],inactive
same,outcome,[4],inactive
OCCCCO,outcome,[5],inactive
same,outcome,[6],inactive
same,outcome,[7],inactive
same,outcome,[8],inactive
same,outcome,[9],inactive
O=[N+]([O-])c1cccc2ccccc12,outcome,[2],inactive
same,outcome,[3],inactive
same,outcome,[4],inactive
OC(Cc1ccccc1Cl)(Cn1[nH]cnc1=S)C1(Cl)CC1 (stereo not drawn),outcome,[2],inactive
same,outcome,[3],inactive
same,AC50,[4],34500 nM (active)
CCCCCCCCCCCCN(C)C,outcome,[2],inactive
same,outcome,[3],inactive
same,outcome,[4],inactive
c1ccc2sc(SNC3CCCCC3)nc2c1,outcome,[2],inactive
same,outcome,[3],inactive
same,outcome,[4],inactive
c1ccc(-c2cccc(-c3ccccc3)c2)cc1,outcome,[2],inactive
same,outcome,[3],inactive
same,outcome,[4],inactive
Cc1cc(C(C)(C)c2ccc(O)c(C)c2)ccc1O,outcome,[2],inactive
same,outcome,[3],inactive
same,outcome,[4],inactive
same,outcome,[1],inactive
C#CCOC(=O)/C=C(C)/C=C/CC(C)CCCC(C)C (stereo not drawn),outcome,[2],inactive
same,outcome,[3],inactive
same,outcome,[4],inactive
Nc1c(Oc2ccccc2)cc(O)c2c1C(=O)c1ccccc1C2=O,outcome,[2],inactive
same,AC50,[3],2540 nM (active)
same,outcome,[4],inactive
C[C@]12CC[C@@H](O)C[C@@H]1CC[C@@H]1[C@@H]2CC[C@]2(C)C(=O)CC[C@@H]12,outcome,[2],inactive
same,outcome,[3],inactive
same,outcome,[4],inactive
same,outcome,[1],inactive
C=CC(Cl)CCl (stereo not drawn),outcome,[2],inactive
same,AC50,[3],31.1 nM (active)
same,AC50,[4],806 nM (active)
Cc1ccccc1OP(=O)(Oc1ccccc1C)Oc1ccccc1C,AC50,[2],33300 nM (active)
same,AC50,[3],20000 nM (active)
same,AC50,[4],11900 nM (active)
same,AC50,[1],5420 nM (active)
O=C(Cc1ccccc1)OCCc1ccccc1,outcome,[5],inactive
same,outcome,[6],inactive
same,outcome,[7],inactive
same,outcome,[8],inactive
same,outcome,[9],inactive
CCOC(=O)C(SP(=S)(OC)OC)c1ccccc1 (stereo not drawn),outcome,[2],inactive
same,outcome,[3],inactive
same,outcome,[4],inactive
OC(Cc1ccccc1Cl)(Cn1cncn1)C1(Cl)CC1 (stereo not drawn),outcome,[2],inactive
same,outcome,[3],inactive
same,outcome,[4],inactive
O=C1C=CC(=O)c2ccccc21,AC50,[2],4170 nM (active)
same,AC50,[3],2560 nM (active)
same,AC50,[4],4230 nM (active)
CC(C)(COCC1CO1)COCC1CO1 (stereo not drawn),outcome,[2],inactive
same,outcome,[3],inactive
same,outcome,[4],inactive
CC(C)(C)c1cc([N+](=O)[O-])cc(C(C)(C)C)c1O,outcome,[2],inactive
same,AC50,[3],396 nM (active)
same,AC50,[4],16 nM (active)
same,outcome,[1],inactive
CC1(C)[C@H](C(=O)O[C@H](C#N)c2cccc(Oc3ccccc3)c2)[C@@H]1/C=C(\Cl)C(F)(F)F,outcome,[2],inactive
same,outcome,[3],inactive
same,AC50,[4],14.1 nM (active)
same,outcome,[4],inactive
CCCCOC(=O)COC(=O)c1ccccc1C(=O)OCCCC,outcome,[5],inactive
same,outcome,[6],inactive
same,outcome,[7],inactive
same,outcome,[8],inactive
same,outcome,[9],inactive
CCCCN(CCCC)C(=S)[S-].CCCCN(CCCC)C(=S)[S-].[Ni+2],outcome,[2],inactive
same,outcome,[3],inactive
same,outcome,[4],inactive
same,outcome,[1],inactive
[Cl][Sn]([c]1ccccc1)([c]1ccccc1)[c]1ccccc1,AC50,[2],324 nM (active)
same,AC50,[3],286 nM (active)
same,AC50,[4],169 nM (active)
Cc1c([N+](=O)[O-])c(C)c([N+](=O)[O-])c(C(C)(C)C)c1[N+](=O)[O-],outcome,[2],inactive
same,outcome,[3],inactive
same,outcome,[4],inactive
same,outcome,[1],inactive
CCOP(=S)(OCC)SCS(=O)(=O)C(C)(C)C,outcome,[2],inactive
same,outcome,[3],inactive
same,outcome,[4],inactive
